Results filed as inconclusive are left out. Activity calls are given as the source filed them. Unless noted, calls come from the whole dose curve; as a rule, active = well fitted curve in the direction sought with a large enough effect in the repeat runs; inconclusive = weak or mixed curves; inactive = no such curve, though single readings can be large; an effect the other way counts as inactive or inconclusive.
Columns and labels:
[1] = qHTS assay to identify small molecule antagonists of the estrogen receptor alpha (ER-alpha) signaling pathway using the BG1 cell line in the presence of 0.1 nM 17-beta-estradiol - cell viability counter screen (AID 1259241); note: nearly all actives have a fitted effect of over 40% in size
Summary of the method: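 VM7Luc4E2 cells (endogenous full-length ER-alpha, 4xERE-luciferase), cultured 5 days in charcoal-stripped serum, exposed to compounds with 0.1 nM 17beta-estradiol (final) for 22 hr at 37C. Viability read in same wells as live-cell protease fluorescence after 30 min.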

[2] = qHTS assay to identify small molecule antagonists of the androgen receptor (AR) signaling pathway using the MDA cell line in the presence of 0.5 nM R1881 - cell viability counter screen (AID 1259242); note: nearly all actives have a fitted effect of over 45% in size; note: potency is the fitted concentration of half-maximal effect
Summary of the method: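 R1881 at 0.5 nM final stimulated MDA-kb2 cells during 16 hr compound treatment at 37C. Cytotoxicity read: CellTiter-Fluor fluorescence after 30 min.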

[3] = qHTS assay to identify small molecule HDAC inhibitors (AID 1259364); note: potency is the fitted concentration of half-maximal effect;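 note: wild-type HCT-116 cells with endogenous class I/II HDAC activity; nearly all actives have a fitted effect of over 45% in size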
Summary of the method: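 Relative class I and II HDAC activity is taken from the luminogenic signal in HCT-116 cells, with compound exposure 2 hr and reagent development 30 min at room temperature.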

[4] = qHTS assay to identify small molecule HDAC inhibitors - cell viability counter screen (AID 1259365); note: series mostly up to about 92 µM; nearly all actives have a fitted effect of over 50% in size
Summary of the method: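 Wild-type HCT-116 cells, 1,500/well, cultured overnight, then compound-treated 2 h at 37 C. Viability measured as ATP luminescence with CellTiter-Glo after 30 min at room temperature.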

[5] = qHTS assay to identify small molecule agonists of the sonic hedgehog signaling (Shh) pathway (AID 1259368; calls by dose curve;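 note: NIH/3T3-derived 3T3Gli1-Luc cells carrying a stable Gli1-driven firefly luciferase reporter; series mostly up to about 92 µM; nearly all actives have a fitted effect of over 15% in size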)
Summary of the method: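 Mouse fibroblast (NIH/3T3) reporter cells with stably integrated Gli1-Luc were treated 24 hr with compound; firefly luciferase luminescence served as the read-out.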

[6] = biological target: Estrogen receptor beta (Homo sapiens) (UniProt Q92731); test: qHTS assay to identify small molecule agonists of the estrogen receptor beta (ER-beta) signaling pathway (AID 1259377; active = well fitted activation curve with a large enough effect in the signal ratio in the repeat runs, not every such curve was filed as active; the % refers to the signal ratio)
Summary of the method: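 ER-beta-UAS-bla HEK293T cells in medium with 2% charcoal-stripped FBS were exposed to compounds for 16 h at 37C. Beta-lactamase reporter activity was read as fluorescence after 2 h with LiveBLAzer B/G FRET substrate at room temperature.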

[7] = qHTS assay to identify small molecule agonists of the androgen receptor (AR) signaling pathway in the presence of an antagonist - cell viability counter screen (AID 1259379); note: nearly all actives have a fitted effect of over 25% in size; note: potency is the fitted concentration of half-maximal effect
Summary of the method: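 A CellTiter-Fluor read-out measured viability of MDA-kb2 reporter cells (MMTV promoter with AR and GR response elements). Treatment: nilutamide 3.0uM final with compounds at 15 concentrations, 16 hr, 37C, 0% CO2.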

[8] = qHTS assay to identify small molecule antagonists of the estrogen receptor beta (ER-beta) signaling pathway - cell viability counter screen (AID 1259382); note: nearly all actives have a fitted effect of over 55% in size; note: potency is the fitted concentration of half-maximal effect
Summary of the method: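 Agonist-stimulated (1nM E2) ER-beta-UAS-bla HEK293T cells are incubated with library compounds for 16 hr at 37C. Cell viability is then assessed in the reporter-assay wells by adding CellTiter-Glo and reading luminescence after 30 min.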

[9] = qHTS assay to identify small molecule agonists or antagonists of the thyroid stimulating hormone receptor (TSHR) signaling pathway - wild type cell line counter screen (AID 1259384; calls by dose curve)
Summary of the method: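 Wild-type HEK293 cells were plated 18 h at 37 C/5% CO2, pin-dosed with compound plus Ro20-1724 medium, held 30 min at room temperature, then given cAMP-d2 and anti-cAMP-cryptate; fluorescence was read after 1 h. Fifteen concentrations, triplicate.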

[10] = biological target: Thyrotropin receptor (Homo sapiens) (UniProt P16473); test: qHTS assay to identify small molecule antagonists of the thyroid stimulating hormone receptor (TSHR) signaling pathway (AID 1259385; calls by dose curve; note: nearly all actives have a fitted effect of over 20% in size; note: potency is the fitted concentration of half-maximal effect)
Summary of the method: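 TSHR-HEK293 cells were plated and held 18 h at 37C/5% CO2, then given compound plus Ro20-1724 and stimulated with TSH at 1.5 ng/mL final. After 30 min at room temperature, cAMP was detected with cAMP-d2/anti-cAMP-cryptate (1 h) by fluorescence.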

[11] = qHTS assay to identify small molecule agonists of the sonic hedgehog signaling (Shh) pathway - cell viability counter screen (AID 1259366); note: nearly all actives have a fitted effect of over 50% in size; note: potency is the fitted concentration of half-maximal effect
Summary of the method: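 NIH/3T3-derived Gli1-Luc reporter cells, 2,000 per well, received compound after 4 h and were treated about 23 h at 37C. Viability measured in the same wells by CellTiter-Fluor fluorescence after 1 h.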

[12] = qHTS assay to identify small molecule antagonists of the sonic hedgehog signaling (Shh) pathway (AID 1259369; calls by dose curve; note: nearly all actives have a fitted effect of over 45% in size; note: potency is the fitted concentration of half-maximal effect)
Summary of the method: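 Conditioned medium drives Shh signalling in 3T3Gli1-Luc cells; compounds in DMSO co-applied, 24hr at 37 C, then luciferase luminescence.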

[13] = biological target: Androgen receptor (Homo sapiens) (UniProt P10275); test: qHTS assay to identify small molecule antagonists of the androgen receptor (AR) signaling pathway using the MDA cell line in the presence of 0.5 nM R1881 (AID 1259243); note: potency is the fitted concentration of half-maximal effect; nearly all actives have a fitted effect of over 50% in size
Summary of the method: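 We exposed MDA-kb2 cells to compounds under 0.5 nM R1881 stimulation for 16 hr at 37C and quantified MMTV-driven luciferase by luminescence.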

[14] = biological target: Estrogen receptor (Homo sapiens) (UniProt P03372); test: qHTS assay to identify small molecule antagonists of the estrogen receptor alpha (ER-alpha) signaling pathway using the BG1 cell line in the presence of 0.1 nM 17-beta-estradiol (AID 1259244); note: nearly all actives have a fitted effect of over 50% in size; note: potency is the fitted concentration of half-maximal effect
Summary of the method: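 VM7Luc4E2; 4xERE-luciferase; 0.1 nM E2 final; 22 h co-incubation, 37C; ONE-Glo luminescence after 30 min at room temperature.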

[15] = biological target: Estrogen receptor beta (Homo sapiens) (UniProt Q92731); test: qHTS assay to identify small molecule antagonists of the estrogen receptor beta (ER-beta) signaling pathway (AID 1259378; active = well fitted inhibition curve with a large enough effect in the signal ratio in the repeat runs, not every such curve was filed as active; the % refers to the signal ratio; note: potency is the fitted concentration of half-maximal effect)
Summary of the method: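 ER-beta-UAS-bla HEK293T (GripTite) cells in 2% charcoal-stripped FBS medium were preincubated 6 hr at 37C, dosed with compound, then stimulated with 1 nM E2 (final) for 16 hr; beta-lactamase reporter read by B/G FRET fluorescence after 2 hr substrate loading.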

[16] = biological target: Androgen receptor (Homo sapiens) (UniProt P10275); test: qHTS assay to identify small molecule agonists of the androgen receptor (AR) signaling pathway in the presence of an antagonist (AID 1259381; calls by dose curve; note: nearly all actives have a fitted effect of over 15% in size)
Summary of the method: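 Using human MDA-kb2 cells with an MMTV promoter–luciferase construct (AR and GR response elements), agonist activity is scored under 3.0uM nilutamide (final) co-treatment; 16hr incubation, 37C, luminescence readout via ONE-Glo.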

[17] = biological target: Estrogen receptor (Homo sapiens) (UniProt P03372); test: qHTS assay to identify small molecule agonists of the estrogen receptor alpha (ER-alpha) signaling pathway in the presence of an antagonist (AID 1259383; calls by dose curve; note: top concentration of the series differs between compounds; nearly all actives have a fitted effect of over 15% in size)
Summary of the method: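 Using VM7Luc4E2 cells seeded 24hr before treatment, antagonist ICI-182,780 (10.0nM final) was added, followed by compounds at 15 concentrations. Plates incubated 22hr; ONE-Glo luminescence quantified reporter activity.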

[18] = qHTS assay to identify small molecule antagonists of the sonic hedgehog signaling (Shh) pathway - cell viability counter screen (AID 1259367); note: nearly all actives have a fitted effect of over 55% in size; note: potency is the fitted concentration of half-maximal effect
Summary of the method: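 After a 4 hr settling period, 3T3 Gli1-Luc cells were treated with DMSO-dissolved chemicals and conditioned medium, kept 24 hr at 37C in 5% CO2, and assayed for viability by CellTiter-Fluor fluorescence following 1 hr reagent incubation.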

[19] = qHTS assay to identify small molecule agonists of the estrogen receptor beta (ER-beta) signaling pathway - cell viability counter screen (AID 1259380); note: nearly all actives have a fitted effect of over 30% in size; note: potency is the fitted concentration of half-maximal effect
Summary of the method: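 Cells used were ER-beta-UAS-bla HEK293T in medium with 2% charcoal-stripped FBS. They were treated for 16 hr at 37C. Viability came from CellTiter-Glo luminescence.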

[20] = qHTS assay to identify small molecule phospholipidosis (PLD) inducers (AID 1259344; active = well fitted curve in the direction sought with a large enough effect; an effect the other way counts as inactive or inconclusive)
Summary of the method: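 HepG2 cells grown on collagen I take up LipidTOX Red while exposed to compound for 24 h; after fixation they are imaged at 20x and pit metrics are extracted.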

Measured: Potency

Sequence of Androgen receptor (Homo sapiens) (P10275 whole entry, looked up): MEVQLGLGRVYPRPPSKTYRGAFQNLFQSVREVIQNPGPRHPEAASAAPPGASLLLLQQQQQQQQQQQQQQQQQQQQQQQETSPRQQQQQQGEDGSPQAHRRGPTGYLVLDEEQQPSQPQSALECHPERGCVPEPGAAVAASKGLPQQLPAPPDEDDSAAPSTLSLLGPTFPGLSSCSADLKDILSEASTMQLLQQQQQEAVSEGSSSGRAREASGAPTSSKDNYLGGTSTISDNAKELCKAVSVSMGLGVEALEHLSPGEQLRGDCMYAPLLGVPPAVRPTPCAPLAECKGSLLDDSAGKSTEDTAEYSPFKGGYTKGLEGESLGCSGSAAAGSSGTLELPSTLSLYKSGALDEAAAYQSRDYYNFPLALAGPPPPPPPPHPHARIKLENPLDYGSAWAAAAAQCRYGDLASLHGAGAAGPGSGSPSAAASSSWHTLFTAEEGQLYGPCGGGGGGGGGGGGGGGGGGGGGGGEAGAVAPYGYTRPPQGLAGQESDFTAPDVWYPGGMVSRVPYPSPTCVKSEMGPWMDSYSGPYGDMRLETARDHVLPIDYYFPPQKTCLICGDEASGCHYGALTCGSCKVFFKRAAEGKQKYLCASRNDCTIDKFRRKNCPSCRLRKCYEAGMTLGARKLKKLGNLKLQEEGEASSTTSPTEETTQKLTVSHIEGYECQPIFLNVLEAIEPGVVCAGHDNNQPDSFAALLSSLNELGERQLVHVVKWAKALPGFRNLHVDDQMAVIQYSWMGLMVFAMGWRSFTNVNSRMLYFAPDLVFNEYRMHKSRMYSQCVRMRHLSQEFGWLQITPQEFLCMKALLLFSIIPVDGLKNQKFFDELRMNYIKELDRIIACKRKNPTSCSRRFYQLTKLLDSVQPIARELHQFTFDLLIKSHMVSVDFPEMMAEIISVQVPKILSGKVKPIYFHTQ
Sequence of Estrogen receptor (Homo sapiens) (P03372 whole entry, looked up): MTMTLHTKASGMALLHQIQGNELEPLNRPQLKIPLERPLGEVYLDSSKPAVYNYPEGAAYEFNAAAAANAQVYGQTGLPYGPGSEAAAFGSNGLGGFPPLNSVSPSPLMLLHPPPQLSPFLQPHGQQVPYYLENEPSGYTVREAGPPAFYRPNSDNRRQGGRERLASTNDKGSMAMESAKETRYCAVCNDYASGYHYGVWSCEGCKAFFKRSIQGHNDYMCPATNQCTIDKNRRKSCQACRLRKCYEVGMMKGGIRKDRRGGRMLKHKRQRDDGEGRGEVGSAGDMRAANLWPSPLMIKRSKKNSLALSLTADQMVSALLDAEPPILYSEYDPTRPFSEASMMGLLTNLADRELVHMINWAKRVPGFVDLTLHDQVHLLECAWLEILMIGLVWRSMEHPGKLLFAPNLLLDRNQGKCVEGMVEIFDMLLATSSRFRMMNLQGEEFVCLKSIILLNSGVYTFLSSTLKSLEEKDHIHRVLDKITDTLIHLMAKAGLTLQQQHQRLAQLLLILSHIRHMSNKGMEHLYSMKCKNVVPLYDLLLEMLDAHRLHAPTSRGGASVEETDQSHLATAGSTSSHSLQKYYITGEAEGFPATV
Sequence of Thyrotropin receptor (Homo sapiens) (P16473 whole entry, looked up): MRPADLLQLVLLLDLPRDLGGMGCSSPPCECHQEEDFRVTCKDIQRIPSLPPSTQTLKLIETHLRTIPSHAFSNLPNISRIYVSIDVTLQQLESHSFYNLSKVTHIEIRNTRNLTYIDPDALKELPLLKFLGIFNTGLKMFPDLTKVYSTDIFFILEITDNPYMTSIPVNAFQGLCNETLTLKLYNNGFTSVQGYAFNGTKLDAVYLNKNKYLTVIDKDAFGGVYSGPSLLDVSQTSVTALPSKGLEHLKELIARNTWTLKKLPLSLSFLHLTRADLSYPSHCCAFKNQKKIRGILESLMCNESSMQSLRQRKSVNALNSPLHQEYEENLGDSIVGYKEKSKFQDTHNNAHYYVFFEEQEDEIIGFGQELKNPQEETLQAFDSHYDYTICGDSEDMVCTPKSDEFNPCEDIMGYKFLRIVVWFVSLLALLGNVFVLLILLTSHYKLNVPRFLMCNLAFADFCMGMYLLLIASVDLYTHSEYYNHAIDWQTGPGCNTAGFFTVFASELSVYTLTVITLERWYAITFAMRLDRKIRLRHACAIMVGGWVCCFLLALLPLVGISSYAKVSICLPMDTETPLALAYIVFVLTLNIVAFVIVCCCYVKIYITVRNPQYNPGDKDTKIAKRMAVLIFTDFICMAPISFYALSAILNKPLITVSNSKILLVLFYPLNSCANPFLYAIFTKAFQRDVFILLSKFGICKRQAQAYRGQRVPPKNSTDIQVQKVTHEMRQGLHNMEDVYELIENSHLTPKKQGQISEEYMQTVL
Sequence of Estrogen receptor beta (Homo sapiens) (Q92731 whole entry, looked up): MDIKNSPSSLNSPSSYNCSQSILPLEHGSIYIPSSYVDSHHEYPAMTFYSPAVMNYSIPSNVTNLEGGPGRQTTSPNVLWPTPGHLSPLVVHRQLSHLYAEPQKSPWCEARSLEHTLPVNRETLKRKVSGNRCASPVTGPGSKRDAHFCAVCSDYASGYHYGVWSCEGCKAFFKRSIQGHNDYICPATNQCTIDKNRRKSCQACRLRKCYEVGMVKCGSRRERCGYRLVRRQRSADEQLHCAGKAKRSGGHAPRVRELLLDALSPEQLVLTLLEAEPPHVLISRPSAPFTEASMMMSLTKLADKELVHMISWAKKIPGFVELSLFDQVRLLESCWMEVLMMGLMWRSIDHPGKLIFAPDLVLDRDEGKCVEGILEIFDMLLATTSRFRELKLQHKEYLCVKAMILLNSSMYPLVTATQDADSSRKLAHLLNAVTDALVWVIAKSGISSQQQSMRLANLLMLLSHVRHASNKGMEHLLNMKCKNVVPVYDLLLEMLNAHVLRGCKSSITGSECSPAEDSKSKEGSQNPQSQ

CC(C)(C)c1cc(CO)cc(C(C)(C)C)c1O
inactive: [1] | [2] | [3] | [4] | [5] | [6] | [7] | [8] | [9] | [10]

CCOC(=O)[C@H](CCc1ccccc1)N[C@H]1CCc2ccccc2N(CC(=O)O)C1=O
inactive: [1] | [3] | [4] | [11] | [5] | [12] | [6] | [7] | [9]
active: [10] 29.8 µM

CC(C)(C)c1cc(O)c(C(C)(C)C)cc1O
active: [2] 54.5 µM | [13] 19.3 µM | [14] 43.3 µM | [11] 61.1 µM | [12] 30.6 µM | [15] 30.6 µM | [7] 54.5 µM
not listed: [1] | [10] | [18] | [19] | [20]
inactive: all other assays above

CC(=O)OC/C=C/c1ccccc1
not listed: [4] | [13] | [14] | [16] | [17] | [20]
inactive: all other assays above

CCCCCCCCCCCCC(=O)O
active: [12] 2.74 µM | [19] 54.6 µM
inactive: [1] | [2] | [3] | [4] | [11] | [5] | [7] | [17] | [9] | [10]

CCCCCCCCCO
not listed: [9] | [11] | [13] | [14] | [16] | [18] | [19] | [20]
inactive: all other assays above

CCCCCCCCCC(=O)OCC
not listed: [6] | [11] | [13] | [14] | [16] | [20]
inactive: all other assays above

NC(N)=N/N=C/c1c(Cl)cccc1Cl
active: [13] 23.7 µM | [18] 10.6 µM
inactive: [14] | [3] | [4] | [5] | [16] | [17] | [9] | [10]

FC(F)(F)C(F)(F)C(F)(F)C(F)(F)C(F)(F)C(F)(F)CCI
not listed: [4] | [6] | [13] | [14] | [15] | [16] | [18] | [20]
inactive: all other assays above

CCCCCC/C=C/C=O
inactive: [2] | [3] | [4] | [18] | [5] | [12] | [7] | [19] | [8]

CN1CCN(C2=Nc3cc(Cl)ccc3Nc3ccccc32)CC1
inactive: [1] | [2] | [3] | [4] | [5] | [6] | [7]
active: [11] 13.3 µM | [19] 29.8 µM

CCCCOC(=O)c1ccccc1C(=O)OCC(CC)CCCC (stereo not drawn)
not listed: [11] | [13] | [14] | [15] | [16] | [20]
inactive: all other assays above

CCN(CC)CCOc1ccc2c(c1)C(=O)c1cc(OCCN(CC)CC)ccc1-2
inactive: [1] | [3] | [11] | [18] | [5] | [12]
active: [7] 13.3 µM | [19] 18.8 µM | [8] 18.8 µM

O=C(CC(=O)c1ccccc1)c1ccccc1
active: [3] 2.93 µM
inactive: [1] | [2] | [4] | [18] | [12] | [7] | [19] | [8] | [9]

CCOc1ccc2[nH]cc(C(=O)NCc3ccccc3)c(=O)c2n1
inactive: [1] | [2] | [3] | [11] | [18] | [5] | [7] | [8] | [17] | [9]

Cc1nc2ccccc2n1Cc1ccc(Cl)cc1
inactive: [20] | [3] | [4] | [18] | [5] | [6] | [8]
active: [2] 5.96 µM | [7] 4.22 µM

C=CC(=O)OCCOC(=O)CCC(=O)O
inactive: [1] | [2] | [3] | [4] | [11] | [5] | [7] | [19] | [8] | [9]
active: [12] 61.1 µM

CCCC[C@H]1CN(CC2CCOCC2)C(=O)OC12CCN(C1(C)CCN(C(=O)c3c(C)ncnc3C)CC1)CC2
inactive: [1] | [2] | [3] | [4] | [5] | [12] | [7] | [19] | [8] | [10]

Cn1c(N)nc2nc[nH]c2c1=O
inactive: [1] | [2] | [3] | [11] | [18] | [5] | [12] | [6] | [15] | [8]
active: [10] 48 µM

COCCCCCCCCOCCC[Si](C)(O[Si](C)(C)C)O[Si](C)(C)C
inactive: [3] | [4] | [18] | [5] | [12] | [6] | [8] | [17] | [9] | [10]
active: [14] 17.2 µM | [7] 17.2 µM

CC(=O)c1ccc2c(c1)[C@H](NC(=O)c1ccc(F)cc1)[C@@H](O)C(C)(C)O2
inactive: [1] | [2] | [3] | [4] | [5] | [12] | [7] | [8] | [9]

O=C=NC1CCC(CC2CCC(N=C=O)CC2)CC1 (stereo not drawn)
inactive: [1] | [3] | [4] | [5] | [6] | [15] | [9] | [10]
active: [12] 43.3 µM | [7] 30.6 µM | [19] 68.6 µM
